Screens as filed in PubChem BioAssay.
Shown are actives, neighbours in structure and some others; about 11% of the full set was active somewhere.
Pf growth 48h – inhibits P. falciparum growth in the first generation, 48 h; P. falciparum luciferase growth in erythrocytes, 48 h; Potency, µM (series often up to 28.7 µM), without a hit: top-dose activity change, negative = inhibition, usual class: inhibitors; actives 5.9% (n = 310,000); note: % is set by controls: 0 for no effect and ±100 for the full control effect
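First compound was added to culture medium, then infected red cells at 0.1% parasitemia and 2% hematocrit (final). After incubation at 37 C under 5% CO2, luciferase detection reagent was dispensed and light output recorded.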
AMA1 RON2 block – disrupts binding of P. falciparum AMA1 to RON2; AlphaScreen AMA1-biotinylated RON2 peptide binding; Potency, µM (doses to about 58.2 µM), for inactives: top-dose activity change, negative = inhibition, actives largely listed as inhibitors; actives 0.2% (n = 360,000); AID 720542;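 note: 0% = vehicle wells and -100% = peptide control; nearly all actives have a fitted effect of over 45% in size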
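AMA1 (3D7) with his tag at 25 nM final met compounds first, then biotinylated RON2 peptide at 25 nM; detection used donor plus acceptor beads, 10 µg/mL apiece, read by AlphaScreen after 30 min at room temperature.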
Pf growth 96h – inhibits malaria parasite growth, 96 h; Potency, µM (series often up to 28.7 µM), inactives show at the highest dose activity change, negative = inhibition, hits mostly inhibitors; P. falciparum luciferase reporter growth, 96 h; actives 6.9% (n = 320,000); AID 504834; note: % is set by controls: 0 for no effect and ±100 for the full control effect
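P. falciparum expressing integrated firefly luciferase grown in erythrocytes (2% hematocrit, 0.05% parasitemia final) with compounds for 96 hours at 37 C, 5% CO2. Growth inhibition read as loss of luminescence after adding luciferase detection reagent.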
Sm TGR inh – blocks Schistosoma mansoni thioredoxin glutathione reductase | Q962Y6 | purified TGR, DTNB reduction, TNB absorbance 405 nm | Potency, µM (series often up to 114 µM), inactives show at the highest dose activity change, negative = inhibition, usual class: inhibitors | actives 3% (n = 360,000) | AID 485364; note: % is set by controls: 0 for no effect and ±100 for the full control effect; nearly all actives have a fitted effect of over 60% in size
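TGR 20 nM + NADPH 100 uM (dispensed conc.), cpd preinc 15 min RT; start with NADPH (500 uM addition) then DTNB (15 mM addition). Kinetic TNB absorbance, 405 nm filter. Four-parameter Hill fit across titration.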
NS1 inh – blocks influenza NS1 protein function; Potency, µM (top dose mostly 46.1 µM), without a hit: top-dose activity, positive = more growth; actives 0.4% (n = 270,000); calls by dose curve; note: actives are rising curves; nearly all actives have a fitted effect of over 50% in size
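In this qHTS, NS1 from influenza A is expressed in budding yeast, where it slows growth. Cells are switched from glucose to 2% galactose medium (pH 6.0, -URA), treated with compound, and growth recovery is read at OD600.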
The depositor's hits bear a star; ? = inconclusive; nt = no result shown; [ ] = dose if it differs, or a comment. Unless noted, calls come from the whole dose curve; as a rule, active = well fitted curve in the direction sought with a large enough effect; inconclusive = small, poorly fitted or top-dose-only effect, or another doubt; inactive = no such curve, though single readings can be large; an effect the other way counts as inactive or inconclusive. Potency is the fitted concentration of half-maximal effect.

SMILES	Pf growth 48h	AMA1 RON2 block	Pf growth 96h	Sm TGR inh	NS1 inh
O=C(Cc1c[nH]c2ccccc12)N1CCc2ccccc21	-26.2%	-11.0%	10.4µM*	-11.2%	-5.3%
CN(Cc1ccco1)C(=O)Cn1cc(S(=O)(=O)N2CCCC2)c(S(=O)(=O)N2CCCC2)c1	-22.8%	-1.8%	?	35.5µM*	9.6%
CC(C)(C)NCC(O)COc1ccccc1C(C)(C)C (stereo not given)	4.65µM*	-5.8%	?	8.8%	0.3%
Cc1ccc(S(=O)(=O)Cc2ccc(C(=O)N3CCN(c4cc(C)ccc4C)CC3)o2)cc1	?	-8.0%	11.7%	0.5%	7.7%
CC(C)=C[C@H]1[C@@H](COC(=O)c2ccccc2Cl)C1(C)C	nt	nt	nt	nt	-8.0%
O=C(NCC1(N2CCOCC2)CCCCC1)c1ccc(Cl)c(S(=O)(=O)NCc2ccco2)c1	6.57µM*	-8.8%	25.7%	-33.9%	-7.6%
COc1ccc(-n2nnnc2-c2cccnc2)cc1	0.1%	63.8%	9.28µM*	14.3%	0.3%
C[N+](C)(C)CCCCCCCCCC[N+](C)(C)C	0.657µM*	-0.7%	0.262µM*	-1.5%	-6.7%
COc1ccc2c(CNC3CCCC3)c(C(=O)O)n(Cc3ccccc3C)c2c1	nt	nt	nt	-0.9%	nt
CC(=O)COc1coc(CN2CCN(c3ccc(F)cc3)CC2)cc1=O	12.4%	2.8%	-21.5%	0.0%	12.5%
CCn1nc(NC(=O)Cc2ccc(OC)cc2)c2cc3cccc(C)c3nc21	21.8%	20.1%	18.1%	13.5%	7.0%
CCOC(=O)C1(CCOc2ccccc2)CCN(Cc2ccc(O)c(Cl)c2)CC1	?	-1.4%	?	8.9%	4.8%
Cc1cc(C(=O)N2CCCC(C)(C(=O)NS(=O)(=O)C3CC3)C2)n(C(C)(C)C)n1 (stereo not given)	nt	2.5%	nt	nt	nt
CCCn1c(CN2CCN(C(=O)c3ccco3)CC2)nc2c1c(=O)n(C)c(=O)n2C	0.1%	2.0%	4.0%	-4.0%	-98.2%
O=C(O)c1ccc2c(=O)n3c(nc2c1)/C(=C/c1cccc(Cl)c1Cl)CC3	?	0.0%	?	-1.9%	2.6%
O=C(O)c1cc([N+](=O)[O-])ccc1Oc1ccccc1	nt	-2.6%	nt	nt	nt
Cc1ccccc1NC(=O)C1Cc2ccccc2CN1C(=O)OCc1ccccc1 (stereo not given)	-22.5%	-6.4%	13.1µM*	3.1%	-13.3%
O=C1N/C(=C/c2ccc(N3CCOCC3)o2)C(=O)N1c1cccc(Cl)c1	-0.6%	73.0%	-3.8%	2.82µM*	6.9%
CSc1ccccc1NC(=O)CN(C)C(=O)c1c(C)nn(Cc2ccccc2)c1C	?	-0.9%[11.6 µM]	?	-4.7%	nt
Cc1cc(C)[n+](C2C3CC4CC(C3)CC2C4)o1 (stereo not given)	?	-14.5%	1.85µM*	-2.5%	18.8%
COc1ccccc1-c1nc2c(c(SCC(=O)N3CCCCC3)n1)Cc1c(CO)cnc(C)c1O2	10.4µM*	-6.8%	1.65µM*	?	16.3%
CCCCN(CCCC)S(=O)(=O)c1ccc(C(=O)Nc2sc3c(c2C(N)=O)CCN(CC)C3)cc1	nt	nt	nt	4.7%	nt
CC1(C(=O)N/N=C/c2ccccc2)CC1(Cl)Cl (stereo not given)	0.1%	3.0%	3.29µM*	-5.3%	-2.0%
Cc1ccc(Cn2c(CN3CCN(C(=O)c4ccco4)CC3)nc3c2c(=O)n(C)c(=O)n3C)cc1	2.08µM*	-3.9%	?	-50.4%	-11.4%
Cc1nc2ccccc2n1C1CCN(CC(=O)Nc2ccccc2Br)CC1	11.7µM*	-15.3%	-12.3%	14.8%	1.6%
SMILES	Pf growth 48h	AMA1 RON2 block	Pf growth 96h	Sm TGR inh	NS1 inh
NCCc1nc(-c2nc(C(=O)O)cs2)cs1	nt	nt	nt	nt	0.0%
C/C(=N\Nc1nc2ccccc2nc1C)c1ccccc1O	?	70.9%	1.17µM*	2.5%	-5.7%
Cc1ccc(-n2nnnc2SCC(=O)c2cc(C)n(CC3CCCO3)c2C)cc1 (stereo not given)	?	-5.6%	1.47µM*	0.0%	-5.1%
Cc1ccc(N2CC(C(=O)Nc3cccc(F)c3)CC2=O)cc1 (stereo not given)	-6.1%	-5.6%	2.33µM*	3.2%	-2.8%
O=C(CNC(=O)[C@@H]1Cc2ccccc2CN1)NCc1ccco1	5.6%	32.6%	43.6%	-29.7%	6.7%
CC1(C)N=C(N)N=C(N)N1c1ccc(Oc2ccc(Cl)cc2)c(Cl)c1	0.208µM*	-0.7%	-0.2%	-21.5%	-4.2%
Cc1ccc(-c2noc(CCCC(=O)NCc3ccco3)n2)cc1	nt	nt	nt	-2.4%	nt
O=C(C1=C[C@@H]2[C@H]3C(=O)N(c4ccccc4Cl)C(=O)[C@H]3[C@@H](C(=O)c3ccc(Cl)cc3)N2C=C1)c1ccccc1	?	nt	?	25.1µM*	?
CCC1CCCCN1CCCNC(=O)C1CC(=O)N(CCc2ccccc2)C1 (stereo not given)	-12.2%	4.5%	?	-2.0%	-20.6%
CCOc1ccc2nc(NC(=O)C3CCCN(S(=O)(=O)c4cccs4)C3)sc2c1 (stereo not given)	14.7µM*	-20.4%	-13.5%	6.2%	-43.7%
Cc1ccc(S(=O)(=O)N2CCN(c3nc(CN4CCCC4)nc4sc(C)c(C)c34)CC2)cc1	4.65µM*	-1.1%	?	2.7%	nt
Cc1ccc(/C=C2/NC(=O)N(Cc3ccccc3F)C2=O)o1	-1.7%	-3.4%	?	?	-35.0%
O=C(NCC1CCCO1)c1cc2c([nH]c3ccccc32)c(-c2cccc(Cl)c2)n1 (stereo not given)	?	-8.7%	5.86µM*	-23.4%	-29.7%
O=C(CCCn1c(SCc2ccccc2F)nc2ccccc2c1=O)NCC1CCCO1 (stereo not given)	6.57µM*	-1.5%	1.6%	0.0%	nt
CCN(CC)S(=O)(=O)c1ccc2oc(Nc3ccc(OC)cc3OC)nc2c1	?	-8.7%	10.4µM*	-18.2%	6.7%
CCOc1cc(C(=O)NCc2ccco2)cc(OCC)c1OCC	-10.0%	-0.1%	?	-0.7%	-0.2%
CC(=O)Nc1ccc(S(=O)(=O)Nc2c(NC3CCCCC3)c3ccccc3oc2=O)cc1	-5.1%	0.2%	?	7.0%	-3.1%
COc1ccc(-n2c(Cc3cccn3C)nnc2SCC(N)=O)cc1	0.8%	6.5%	12.8%	?	-3.9%
N/C(=N\OC(=O)N1CCOCC1)c1ccccc1	6.57µM*	7.6%	8.28µM*	7.9%	12.8%
O=C(O)CCn1cc(C=C2C(=O)NC(=S)NC2=O)c(-c2cc3ccccc3oc2=O)n1	20.4%	-12.9%	50.7%	10µM*	2.4%
Cc1ccc(CNC(=O)c2ccc(S(=O)(=O)N3CCCCC3)cc2)cc1	?	17.1%	-2.1%	0.4%	nt
Nc1nc2c(c(=O)[nH]1)CN(Cc1ccccc1)CC2	-28.6%	0.6%	9.7%	5.9%	nt
O=C(Nc1ccc(Cl)cc1)P(=O)(O)c1ccccc1	nt	-3.7%	nt	nt	nt
